Results published in PubChem BioAssay.
For part of these data: Measured potencies and affinities stand elsewhere. The source made the active and inactive calls.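 Rule for the calls, unless noted: active = signal rise over 3 SD above mean of control wells given weak agonist, in both repeats and first screen; inactive = the rest.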

Tests used:
[1] = tested on: TRPC4 beta (transient receptor potential cation channel C4), mouse; assay: activators of mouse TRPC4 channel, confirmation, cell-based, Fluo4 calcium, HEK293 TRPC4beta/mu-opioid, duplicates, 10 µM (AID 2426;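 active = fluorescence ratio normalized to control raised more than 50% in primary screen plus both repeat runs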;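 for activation: percent rise of integrated ratio over buffer wells lacking compound which define 0%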); conditions: Fluo4 calcium fluorescence, at 10 µM; active compounds read high
[2] = tested on: transient receptor potential cation channel C4 beta (TRPC4), mouse; assay: activators of mouse TRPC4 channel, confirmation, cell-based, second round, Fluo4, HEK293 TRPC4beta/mu-opioid, 1 µM (AID 2461;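 active = primary screen active and over 50% activation in each of two duplicate runs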); conditions: Fluo4 calcium fluorescence, at 1 µM; active compounds read high
[3] = tested on: TRPC4 (transient receptor potential cation channel C4 beta), mouse; assay: positive allosteric modulators of mouse TRPC4, confirmation, cell-based, second round, Fluo-4, HEK293 TRPC4beta/mu-opioid, 1 µM (AID 2554;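 active = primary screen hit whose fluorescence ratio, in both repeats, exceeds the weak agonist control mean by 3 SD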); conditions: DAMGO EC20, Fluo-4 calcium flux, at 1 µM; active compounds read high
[4] = tested on: TRPC4 beta (transient receptor potential cation channel C4), mouse; assay: positive allosteric modulators of mouse TRPC4, confirmation, cell-based, Fluo-4, HEK293 TRPC4beta/mu-opioid (AID 2555;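 active = primary screen hit whose calcium fluorescence ratio, in both repeats, exceeds the weak agonist control mean by 3 SD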); conditions: DAMGO EC20, Fluo-4 calcium flux, at 10 µM; active compounds read high
[5] = molecular target: Short transient receptor potential channel 4 (Mus musculus) (UniProt Q9QUQ5); assay: inhibitors of mouse TRPC4 channel, confirmation, cell-based, Fluo4, HEK293 TRPC4beta/mu-opioid (AID 2636;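 active = calcium signal cut by more than 3 SD below the full-agonist control yet still positive, in both repeats and the earlier primary screen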); conditions: DAMGO, Fluo4 calcium flux, at 10 µM; active compounds read high
Short transient receptor potential channel 4 (Mus musculus), sequence (Q9QUQ5 whole entry, looked up): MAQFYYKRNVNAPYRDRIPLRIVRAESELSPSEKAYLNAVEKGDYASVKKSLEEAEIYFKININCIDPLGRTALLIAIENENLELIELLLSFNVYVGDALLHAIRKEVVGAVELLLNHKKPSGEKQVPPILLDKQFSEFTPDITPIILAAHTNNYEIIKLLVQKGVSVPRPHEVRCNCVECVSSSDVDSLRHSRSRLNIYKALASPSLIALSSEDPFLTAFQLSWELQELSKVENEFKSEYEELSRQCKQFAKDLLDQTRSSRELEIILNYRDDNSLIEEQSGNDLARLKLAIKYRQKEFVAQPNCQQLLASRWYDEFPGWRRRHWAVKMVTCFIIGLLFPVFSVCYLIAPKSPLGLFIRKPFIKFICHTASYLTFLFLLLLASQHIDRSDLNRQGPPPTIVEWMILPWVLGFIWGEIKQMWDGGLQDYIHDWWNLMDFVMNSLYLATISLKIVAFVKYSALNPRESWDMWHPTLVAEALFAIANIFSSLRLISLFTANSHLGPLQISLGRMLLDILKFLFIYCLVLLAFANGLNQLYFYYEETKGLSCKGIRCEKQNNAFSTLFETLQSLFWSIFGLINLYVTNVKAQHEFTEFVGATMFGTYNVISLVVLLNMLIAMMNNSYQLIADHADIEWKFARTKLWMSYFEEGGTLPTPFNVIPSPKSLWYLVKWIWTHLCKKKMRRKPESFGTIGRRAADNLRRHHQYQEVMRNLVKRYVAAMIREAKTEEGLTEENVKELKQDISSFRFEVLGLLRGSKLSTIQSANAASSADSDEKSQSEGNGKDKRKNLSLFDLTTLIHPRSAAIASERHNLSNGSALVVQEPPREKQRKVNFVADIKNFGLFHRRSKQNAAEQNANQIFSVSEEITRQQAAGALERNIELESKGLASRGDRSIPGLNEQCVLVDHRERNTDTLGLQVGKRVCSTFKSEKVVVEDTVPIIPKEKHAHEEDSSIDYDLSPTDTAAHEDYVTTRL

[6] = molecular target: Short transient receptor potential channel 4 (Mus musculus) (UniProt Q9QUQ5); assay: inhibitors of mouse TRPC4 channel, confirmation, cell-based, second round, Fluo4, HEK293 TRPC4beta/mu-opioid, 1 µM (AID 2637;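 active = calcium signal ratio cut to more than 3 SD under the fully stimulated control mean yet still positive, in both repeats and the primary screen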); conditions: Fluo4 calcium flux, DAMGO, at 1 µM; active compounds read high
[7] = molecular target: Short transient receptor potential channel 4 (Mus musculus) (UniProt Q9QUQ5); assay: mouse TRPC4 channel activators, dose response, cell-based, HEK293 TRPC4/mu-opioid, Fluo-4 calcium (AID 434937;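 active = primary screen activator hit with a dose response curve and TRPC4 channel activation at any tested dose; inactive = no activation, no dose response, or not a primary hit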)
[8] = molecular target: Short transient receptor potential channel 4 (Mus musculus) (UniProt Q9QUQ5); assay: TRPC4 positive allosteric modulators, dose response, cell-based, HEK293 TRPC4/mu-opioid, Fluo-4 calcium, EC20 DAMGO (AID 434941;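 active = earlier screen potentiator hit that boosts the TRPC4 ion channel at some dose, with a dose response; inactive = no potentiation, no dose response, or not a prior hit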;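 note: calcium entry triggered by an EC20 dose of DAMGO at the co-expressed mu-opioid receptor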)
[9] = molecular target: Short transient receptor potential channel 4 (Mus musculus) (UniProt Q9QUQ5); assay: mouse TRPC4 channel inhibitors, dose response, cell-based, HEK293 TRPC4/mu-opioid, Fluo-4 calcium (AID 434942;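 active = primary screen inhibitor hit that blocks the TRPC4 channel at some tested dose, yielding a dose curve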)
[10] = molecular target: Short transient receptor potential channel 6 (Mus musculus) (UniProt Q61143); assay: inhibition of mouse TRPC6 channel, confirmation, selectivity assay for TRPC4 inhibitor project, cell-based, HEK293, membrane potential dye, duplicate (AID 434948;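 active = active in primary screen and both duplicates, each dropping signal beyond three positive-control SD with fluorescence still positive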); conditions: HEK293 TRPC6, membrane potential dye fluorescence, at 10 µM, stimulated with maximal-effect acetylcholine; active compounds read high
Short transient receptor potential channel 6 (Mus musculus), sequence (Q61143 whole entry, looked up): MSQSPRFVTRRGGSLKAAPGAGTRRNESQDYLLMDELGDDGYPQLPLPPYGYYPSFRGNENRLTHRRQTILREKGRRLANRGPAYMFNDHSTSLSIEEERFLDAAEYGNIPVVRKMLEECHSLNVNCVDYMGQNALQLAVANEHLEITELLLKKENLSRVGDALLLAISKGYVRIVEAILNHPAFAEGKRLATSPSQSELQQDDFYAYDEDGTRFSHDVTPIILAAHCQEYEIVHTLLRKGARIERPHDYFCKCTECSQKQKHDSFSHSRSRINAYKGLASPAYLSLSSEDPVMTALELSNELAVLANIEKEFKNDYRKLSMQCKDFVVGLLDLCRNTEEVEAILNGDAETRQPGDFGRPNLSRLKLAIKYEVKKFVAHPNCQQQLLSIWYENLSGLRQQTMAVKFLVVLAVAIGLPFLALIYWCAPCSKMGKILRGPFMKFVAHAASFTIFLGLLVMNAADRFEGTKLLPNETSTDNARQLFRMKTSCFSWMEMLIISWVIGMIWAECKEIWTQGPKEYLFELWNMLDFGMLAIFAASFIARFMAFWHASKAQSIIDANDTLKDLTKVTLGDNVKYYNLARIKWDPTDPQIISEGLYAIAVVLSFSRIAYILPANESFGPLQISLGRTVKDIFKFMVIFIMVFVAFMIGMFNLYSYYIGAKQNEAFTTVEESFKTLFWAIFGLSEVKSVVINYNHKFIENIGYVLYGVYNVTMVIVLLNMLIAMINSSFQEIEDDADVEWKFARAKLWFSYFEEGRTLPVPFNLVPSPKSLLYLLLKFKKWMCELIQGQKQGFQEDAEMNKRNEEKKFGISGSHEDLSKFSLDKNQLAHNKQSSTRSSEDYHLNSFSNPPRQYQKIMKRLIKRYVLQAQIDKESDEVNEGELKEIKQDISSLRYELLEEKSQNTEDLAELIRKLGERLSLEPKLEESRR

[11] = molecular target: Short transient receptor potential channel 6 (Mus musculus) (UniProt Q61143); assay: activation of mouse TRPC6 channel, confirmation, selectivity assay for TRPC4 activator project, cell-based, HEK293, membrane potential dye, duplicate (AID 434950;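 active = membrane potential signal rise above negative control mean plus 3 SD in both duplicates, also active in the earlier TRPC4 screen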); conditions: HEK293 TRPC6, membrane potential fluorescence, at 10 µM; active compounds read high
[12] = molecular target: Short transient receptor potential channel 6 (Mus musculus) (UniProt Q61143); assay: TRPC6 potentiation by TRPC4 potentiator hits, confirmation, selectivity assay for TRPC4 potentiator project, HEK293 cells, membrane potential dye, duplicate (AID 434952;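 active = compound raising the membrane signal above positive-control mean plus 3 SD in both repeats, and a primary screen hit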); conditions: HEK293 TRPC6, membrane potential dye fluorescence, at 10 µM, maximal acetylcholine added after compound; active compounds read high
[13] = molecular target: Short transient receptor potential channel 4 (Mus musculus) (UniProt Q9QUQ5); assay: calcium flux activators in TRPC4/5HT1a cells, counter-screen for TRPC4 activator project, cell-based, second counter screen, HEK293 TRPC4/5HT1a, Fluo-4 (AID 434977;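 active = calcium signal rise above buffer-control mean plus 5 SD in both duplicates, and also a hit in the primary screen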;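 for activation: plate controls were assay buffer for no effect and maximal serotonin response for full effect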); conditions: Fluo-4 calcium flux, at 10 µM; active compounds read high
[14] = calcium flux inhibitors in TRPC4/5HT1a cells, confirmation, counter-screen for TRPC4 inhibitor project, cell-based, second counter screen, HEK293 TRPC4/5HT1a, Fluo-4 (AID 434978;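 active = primary screen active whose calcium signal fell more than 3 SD beyond the full-serotonin control mean in both duplicate plates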;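 note: serotonin given first at submaximal then at maximal dose after compound preincubation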); conditions: Fluo-4 calcium flux, at 10 µM, serotonin added to trigger calcium flux; active compounds read high
[15] = tested on: TRPC4 (mouse), co-expressed with 5HT1a in HEK293; assay: calcium flux potentiators in TRPC4/5HT1a cells, confirmation, counter-screen for TRPC4 potentiator project, cell-based, second counter screen, HEK293 TRPC4/5HT1a, Fluo-4 (AID 434979); conditions: Fluo-4 calcium flux, at 10 µM, serotonin added at its EC20 dose; active compounds read high
[16] = calcium flux activation in mu-opioid HEK293 cells, confirmation, counter-screen for TRPC4 activator project, cell-based, HEK293 mu-opioid receptor line (AID 449723;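 active = hit in primary screen, with calcium signal over 5 SD above buffer well mean in both duplicates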;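 note: counter screen cells carry the mu-opioid receptor alone and lack TRPC4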); conditions: Fluo-4 calcium fluorescence, at 10 µM; active compounds read high
[17] = calcium flux enhancement in mu-opioid HEK293 cells, confirmation, counter-screen for TRPC4 allosteric potentiator project, cell-based, HEK293 mu-opioid receptor line (AID 449724;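 active = calcium signal rise more than 3 SD above the low-dose agonist control mean, in both duplicate plates and the primary screen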); conditions: Fluo-4 calcium flux, at 10 µM, compound added before EC20 DAMGO stimulus; active compounds read high

C=CCNC(=O)C(=O)NCC1CCCN1S(=O)(=O)c1cccs1 (stereo not given)
active: potentiation [15] 11.2%
inactive: outcome [1] | outcome [2] | outcome [3] | outcome [4] | outcome [5] | outcome [6] | outcome [7] | outcome [8] | outcome [9] | outcome [10] | outcome [11] | outcome [12] | outcome [13] | outcome [14] | outcome [16] | outcome [17]

O=C(Cc1ccccc1)Nc1cccc(NC(=O)c2cccs2)c1
inactive: outcome [1] | outcome [2] | outcome [3] | outcome [4] | outcome [5] | outcome [6] | outcome [7] | outcome [8] | outcome [9] | outcome [10] | outcome [11] | outcome [12] | outcome [13] | outcome [14] | outcome [15] | outcome [16] | outcome [17]

O=C(NC1CCCC1)c1cc2ccccc2o1
active: potentiation [4] 14% | potentiation [15] 19.7%
inactive: outcome [1] | outcome [2] | outcome [3] | outcome [5] | outcome [6] | outcome [7] | outcome [8] | outcome [9] | outcome [10] | outcome [11] | outcome [12] | outcome [13] | outcome [14] | outcome [16] | outcome [17]

COc1cccc(C(=O)Oc2ccc(/C=N/Nc3ccc(C(=O)O)cc3)cc2OC)c1
inactive: outcome [1] | outcome [2] | outcome [3] | outcome [4] | outcome [5] | outcome [6] | outcome [7] | outcome [8] | outcome [9] | outcome [10] | outcome [11] | outcome [12] | outcome [13] | outcome [14] | outcome [15] | outcome [16] | outcome [17]

CSc1ccc(/C=N\NC(=O)CC(=O)NC(C)C)cc1
inactive: outcome [1] | outcome [2] | outcome [3] | outcome [4] | outcome [5] | outcome [6] | outcome [7] | outcome [8] | outcome [9] | outcome [10] | outcome [11] | outcome [12] | outcome [13] | outcome [14] | outcome [15] | outcome [16] | outcome [17]

CC(C)Cn1c(O)c(N=NC(=O)c2cccc(S(=O)(=O)N3CCCCC3)c2)c2ccccc21
inactive: outcome [1] | outcome [2] | outcome [3] | outcome [5] | outcome [6] | outcome [7] | outcome [8] | outcome [9] | outcome [10] | outcome [11] | outcome [12] | outcome [13] | outcome [14] | outcome [15] | outcome [16] | outcome [17]
active: potentiation [4] 15%

CC1(C#CC[N+]2(C)CCCCC2)CCC2C(O1)c1ccccc1OC2(C)C (stereo not given)
active: potentiation [3] 8% | potentiation [4] 21%
inactive: outcome [1] | outcome [2] | outcome [5] | outcome [6] | outcome [7] | outcome [8] | outcome [9] | outcome [10] | outcome [11] | outcome [12] | outcome [13] | outcome [14] | outcome [15] | outcome [16] | outcome [17]

CC(C)(C)n1cnc2cc(NCc3ccc(Br)cc3)ccc21
inactive: outcome [1] | outcome [2] | outcome [3] | outcome [4] | outcome [5] | outcome [6] | outcome [7] | outcome [8] | outcome [9] | outcome [10] | outcome [11] | outcome [12] | outcome [13] | outcome [14] | outcome [16] | outcome [17]
active: potentiation [15] 8.63%

COc1cc(OC)c2c(-c3ccccc3)cc(=O)oc2c1C(CCN1CCCCC1)c1ccc(N(C)C)cc1 (stereo not given)
active: activation [1] 82% | activation [13] 38.3%
inactive: outcome [2] | outcome [3] | outcome [4] | outcome [5] | outcome [6] | outcome [7] | outcome [8] | outcome [9] | outcome [10] | outcome [11] | outcome [12] | outcome [14] | outcome [15] | outcome [16] | outcome [17]

CCOC(=O)c1c(NC(=O)C2CCCO2)sc2c1CCC2 (stereo not given)
active: potentiation [4] 40% | potentiation [15] 47.8%
inactive: outcome [1] | outcome [2] | outcome [3] | outcome [5] | outcome [6] | outcome [7] | outcome [8] | outcome [9] | outcome [10] | outcome [11] | outcome [12] | outcome [13] | outcome [14] | outcome [16] | outcome [17]

CN(CCNS(=O)(=O)c1ccc2c(c1)oc(=O)n2C)Cc1ccccc1
active: potentiation [4] 8% | potentiation [15] 13.7%
inactive: outcome [1] | outcome [2] | outcome [3] | outcome [5] | outcome [6] | outcome [7] | outcome [8] | outcome [9] | outcome [10] | outcome [11] | outcome [12] | outcome [13] | outcome [14] | outcome [16] | outcome [17]

CC(=O)Nc1cccc(C(=O)OC(C(=O)c2ccc(C)cc2)c2ccccc2)c1 (stereo not given)
inactive: outcome [1] | outcome [2] | outcome [3] | outcome [4] | outcome [5] | outcome [6] | outcome [7] | outcome [8] | outcome [9] | outcome [10] | outcome [11] | outcome [12] | outcome [13] | outcome [14] | outcome [16] | outcome [17]
active: potentiation [15] 22.7%

C=CCc1cc(Cl)ccc1OCCCn1ccnc1
active: potentiation [3] 9%
inactive: outcome [1] | outcome [2] | outcome [4] | outcome [5] | outcome [6] | outcome [7] | outcome [8] | outcome [9] | outcome [10] | outcome [11] | outcome [12] | outcome [13] | outcome [14] | outcome [15] | outcome [16] | outcome [17]

Cc1cc(C)c(C)c(OCCCOc2cccc3cccnc23)c1
active: potentiation [15] 19%
inactive: outcome [1] | outcome [2] | outcome [3] | outcome [4] | outcome [5] | outcome [6] | outcome [7] | outcome [8] | outcome [9] | outcome [10] | outcome [11] | outcome [12] | outcome [13] | outcome [14] | outcome [16] | outcome [17]

COc1ccc(CNc2ccc(Cl)cc2)cc1Cn1ccnc1
inactive: outcome [1] | outcome [2] | outcome [3] | outcome [4] | outcome [5] | outcome [6] | outcome [7] | outcome [8] | outcome [9] | outcome [10] | outcome [11] | outcome [12] | outcome [13] | outcome [14] | outcome [15] | outcome [16] | outcome [17]
